Screens deposited in PubChem by several laboratories.
CYP2C9 inh – blockers of cytochrome P450 2C9 activity – biochemical, luminescence, ADME assay, primary screen | P11712 | CYP2C9 Supersomes, luciferin-H conversion | inhibition, % at 5 µM | hit rate 20% among 96,000 | AID 777, 2007;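 active means blocking of liver enzyme CYP2C9 beyond about 50% at 5 µM, limit read from the data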
CYP2C19 inh – blockers of cytochrome P450 2C19 activity – biochemical, luminescence, ADME assay, primary screen. P33261. CYP2C19 Supersomes, luciferin-H EGE luminescence, 30 min. inhibition, % at 5 µM. hit rate 21% among 96,000. AID 778, 2007;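 active means CYP2C19 inhibition above a set limit at 5 µM in the primary screen, cut at about 50% in these data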
CYP2C19 activ – human CYP2C19 activators, primary screen, biochemical, luminescence; Cytochrome P450 2C19 (Homo sapiens), P33261; recombinant CYP2C19, luciferin-H EGE luminescence; stronger effect = higher value; 0 = fully inhibited enzyme, 1 = untreated enzyme; activation factor at 5 µM; 96,000 tested, under 10 active; AID 1025, 2008;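 active means activation factor of at least 2 at 5 µM in the primary screen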
D1 mod – D1 CRE-luciferase signal change, two-sided – cell-based, HEK293 D1, dopamine EC30, D1 allosteric modulator project, primary screen. dopamine EC30 potentiation; actives deviate in either direction. hit rate 5.9% among 58,000. AID 641, 2007. B-score at 10 µM. D(1A) dopamine receptor (Homo sapiens), P21728;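 active means luminescence count or its row- and column-corrected plate score outside the 99.7% band of the plate's sample wells, on either side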
Target sequence (P21728 whole entry, looked up): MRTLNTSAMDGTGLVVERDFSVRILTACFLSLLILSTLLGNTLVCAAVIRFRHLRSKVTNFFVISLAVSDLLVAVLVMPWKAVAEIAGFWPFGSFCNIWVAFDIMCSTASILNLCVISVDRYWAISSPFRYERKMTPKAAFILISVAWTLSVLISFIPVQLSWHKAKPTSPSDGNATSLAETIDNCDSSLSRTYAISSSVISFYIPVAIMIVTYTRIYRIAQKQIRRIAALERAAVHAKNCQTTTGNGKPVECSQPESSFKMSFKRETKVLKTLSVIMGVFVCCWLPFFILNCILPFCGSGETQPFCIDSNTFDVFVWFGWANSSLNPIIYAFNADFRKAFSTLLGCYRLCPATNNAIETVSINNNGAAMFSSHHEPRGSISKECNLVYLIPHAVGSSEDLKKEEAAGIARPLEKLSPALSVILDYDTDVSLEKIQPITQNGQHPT
hDAT+cocaine – changed hDAT dopamine uptake under cocaine IC80, either direction, primary screen, cocaine antagonist project, cell-based, LLC-PK1 hDAT, [14C]-dopamine uptake, MLSMR. LLC-PK1 hDAT cells, [14C]-dopamine uptake with cocaine IC80; actives deviate in either direction. B-score at 10 µM. hit rate 1.3% among 110,000;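 active means Z score or B-score, a plate-position-corrected score, falls beyond the plate's 99.7% confidence bounds, in either direction; inactive means both scores lie inside the 99.7% bounds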
CYP2C9 act – human CYP2C9 activators, primary screen, biochemical, luminescence. hit rate 1.4% among 96,000. AID 1024, 2008. recombinant CYP2C9, luciferin-H conversion; stronger effect = higher value; factor 1 = untreated enzyme, 0 = blocked. activation factor at 5 µM;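 active means activation factor of 2 or more for CYP2C9 at a 5 µM dose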
Each line names hits and unclear results; the compound was inactive in the other large screens. In the library only some 28% were active in any assay of this set; here they are far more common.

CCC(CC)c1nnc(NC(=O)c2ccc3ccccc3n2)s1	none (no result: CYP2C9 inh, CYP2C19 inh, CYP2C19 activ, D1 mod, CYP2C9 act)
O=C(O)c1ccccc1S(=O)(=O)NCC(O)COc1ccc(Br)cc1 (configuration not stated)	none
CC1CCN(C(=S)NC2CCCCC2)CC1	CYP2C19 inh 70 (no result: D1 mod)
O=[N+]([O-])c1ccccc1/C=N/Nc1nccnc1Cl	none (no result: D1 mod)
COc1ccc(NC(=O)CSc2nnc(-c3ccco3)n2C)cc1	CYP2C9 inh 93, CYP2C19 inh 92
O=C(NCc1cccnc1)c1cccc2c1C(=O)N(Cc1cccnc1)C2	CYP2C19 inh 76 (no result: D1 mod)
Cc1cc(C)n(Cc2ccccc2F)c(=O)c1C#N	none (no result: CYP2C9 inh, CYP2C19 inh, CYP2C19 activ, hDAT+cocaine, CYP2C9 act)
CC[C@@H](C)CN1C(=O)N[C@@H](c2ccccc2)C(C(C)=O)=C1C	none (no result: CYP2C9 inh, CYP2C19 inh, CYP2C19 activ, D1 mod, CYP2C9 act)
O=C1C2ON(c3ccc(Cl)cc3)C(c3ccco3)C2C(=O)N1c1ccccc1 (configuration not stated)	CYP2C9 inh 58, CYP2C19 inh 93
Cc1cc(C)cc(NC(=S)NCC2CCCO2)c1 (configuration not stated)	CYP2C9 act 2.1 (no result: D1 mod)
COC(=O)CSc1snnc1-c1ccc(F)cc1	CYP2C19 inh 66 (no result: D1 mod)
CCCC[C@@H]1CCCO[C@@](C(=O)NCc2cc(C)n(C)n2)(C(F)(F)F)C1	none (no result: CYP2C9 inh, CYP2C19 inh, CYP2C19 activ, D1 mod, CYP2C9 act)
CCOC(=O)N1CCN(C(=O)CSc2nc3c(cnn3-c3ccccc3)c(=O)[nH]2)CC1	CYP2C9 inh 67
COc1ccc(C(=O)n2nc(-c3ccccc3)nc2SC)cc1	none (no result: D1 mod)
Cc1ccc2nc(NC(=O)CSc3nc4c(c(=O)n3C)SC(C)C4)sc2c1 (configuration not stated)	CYP2C9 inh 68
CC1CC(C)CN(CCCNC(=O)C2CCC(=O)N2C2CCCC2)C1 (configuration not stated)	none
CC(=O)c1cccc(NS(=O)(=O)N2CCCCC2)c1	CYP2C19 inh 60
Cc1ccc(NC(=O)C(Cc2ccccc2)NC(=O)c2ccco2)cc1 (configuration not stated)	none (no result: D1 mod)
O=C(NCc1ccccc1)C1(C(F)(F)F)C/C(=C\CCO)CCCO1 (configuration not stated)	none (no result: CYP2C9 inh, CYP2C19 inh, CYP2C19 activ, D1 mod, CYP2C9 act)
Cc1cc2oc(=O)cc(CN3CCN(S(=O)(=O)c4ccc5c(c4)OCCO5)CC3)c2cc1C	CYP2C9 inh 83.7, CYP2C19 inh 58.2 (no result: D1 mod)
Clc1ccc(-c2noc(COc3ccccc3)n2)cc1	none
CSc1ncccc1C(=O)OCC(=O)Nc1cc(C(F)(F)F)ccc1N1CCOCC1	CYP2C9 inh 51.4
O=C(c1cccc(-n2cnnn2)c1)N1CC=C(c2ccccc2)CC1	none
CCN(CC)S(=O)(=O)c1ccc2[nH]cc(C(=O)NCCC3=CCCCC3)c(=O)c2c1	CYP2C9 inh 91.1, CYP2C19 inh 75.8
Cc1cc(C)c(C#N)c(SCC(=O)CC(=O)OC(C)C)n1	CYP2C9 inh 53, CYP2C19 inh 91
CCOC(=O)C1=C(C)NC(C)=C(C(=O)OCC)C1c1cc(N)ccc1OC(F)F	CYP2C9 inh 57
C=C(c1cccc2ccccc12)P(=O)(O)O	none
COc1ccc(C2N(c3cc(Cl)ccc3OC)C(=O)C3CCCN32)cc1 (configuration not stated)	CYP2C19 inh 77
Cn1cc(CNC(=O)C2CCCCC2)cn1	none
COc1cc(C2C(C#N)=C(N)Oc3cc(C)oc(=O)c32)ccc1OC(=O)N1CCOCC1 (configuration not stated)	D1 mod -3.72
CC(O)[C@@H](C(=O)N1CCNCC1)n1cc(CCCCN)nn1 (some centres not stated)	none (no result: CYP2C9 inh, CYP2C19 inh, CYP2C19 activ, D1 mod, CYP2C9 act)
Clc1ccc(OCCCc2nc(-c3cccnc3)no2)c(Cl)c1	none
c1ccc(Cn2cc(CSc3ccccc3)nn2)cc1	none (no result: CYP2C9 inh, CYP2C19 inh, CYP2C19 activ, D1 mod, CYP2C9 act)
Cc1ccc(C)c(NS(=O)(=O)c2cc(C(=O)N3CCc4ccccc4C3)ccc2Cl)c1	CYP2C9 inh 59.0 (no result: D1 mod)
CCOC(=O)c1sc(=S)n(Cc2ccccc2)c1N	CYP2C9 inh 78.9
CC/C(=N\NC(=O)c1ccncc1)C12CC3CC(CC(C3)C1)C2	CYP2C19 inh 94 (no result: D1 mod)
Cn1c(=O)c2c(nc(NCCCO)n2C/C=C/c2ccccc2)n(C)c1=O	CYP2C9 inh 68, CYP2C19 inh 90
Cc1nnc(Nc2ccc(C(=O)N3CCOCC3)cc2)c2ccccc12	none
O=C(Cn1nc(Cc2cccnc2)c2ccccc2c1=O)Nc1ccc2c(c1)OCO2	none
O=C(Cn1c(C(=O)N2CCN(C3CCCCC3)CC2)cc2sccc21)c1ccccc1	CYP2C9 inh 73.0, CYP2C19 inh 87.3
CCC(C)NS(=O)(=O)c1ccc(S(=O)(=O)Nc2cc3c(cc2C(C)=O)OCO3)cc1 (configuration not stated)	none
O=C(c1ccccc1)N(Cc1ccc2c(c1)OCO2)Cc1nc2ccccc2c(=O)[nH]1	CYP2C9 inh 90, CYP2C19 inh 92
COc1ccc(CC(=O)Nc2cccc(C(=O)O)c2C)cc1	none
O=S(=O)(NCC1CCCO1)c1ccc(Cl)c(C(F)(F)F)c1 (configuration not stated)	CYP2C19 inh 66, CYP2C9 act 3.9
Cc1ccc(-c2noc(CCC(=O)N3CCCc4ccccc43)n2)cc1	CYP2C9 inh 95, CYP2C19 inh 85
O=C(Nc1ccc(Cl)cc1)NC1CCCC1Cc1ccco1 (configuration not stated)	CYP2C9 inh 65.2, hDAT+cocaine -5.66
CSc1nc(NCc2ccco2)c2ccccc2n1	CYP2C9 inh 63.5, CYP2C19 inh 64.4 (no result: D1 mod)
O=C1NC(=S)SC1=C1CCCC1	CYP2C9 inh 74 (no result: D1 mod)
CCC(=O)Nc1ccc(C(=O)n2nc(C)cc2C)cc1	none
Cc1ccc(-c2nc3ccccc3n2C)o1	CYP2C19 inh 67 (no result: D1 mod)
Cc1ccc(Cl)cc1N(CC(=O)N1CCCCCC1)S(C)(=O)=O	none
